Screens deposited in PubChem by National Center for Advancing Translational Sciences (NCATS).
SNCA viab count: counter-screen for SNCA expression inhibitors: cell viability. Potency, µM (highest dose often 57.1 µM), hits mostly cytotoxic. hit rate 0.12% among 150,000. HEK-293-SNCA-luc viability, GF-AFC fluorescence, 24 h; also: nearly all actives have a fitted effect of over 30% in size
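HEK-293-SNCA-luc cells (1500/well) plated 24 h, then exposed 24 h to a dilution series; GF-AFC added 30 min at 37C, fluorescence 405/540 nm; normalised to medium-only and DMSO wells, Hill fit.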
hNpr1 antagonist: human Npr1 receptor antagonism. HEK293 hNpr1 GloSensor cGMP, ANP-stimulated luminescence. hit rate 1.6% among 76,000. P16066. Potency, µM (series often up to 46.3 µM), usual class: inhibitors; calls by dose curve; also: nearly all actives have a fitted effect of over 60% in size
Target sequence (P16066 whole entry, looked up): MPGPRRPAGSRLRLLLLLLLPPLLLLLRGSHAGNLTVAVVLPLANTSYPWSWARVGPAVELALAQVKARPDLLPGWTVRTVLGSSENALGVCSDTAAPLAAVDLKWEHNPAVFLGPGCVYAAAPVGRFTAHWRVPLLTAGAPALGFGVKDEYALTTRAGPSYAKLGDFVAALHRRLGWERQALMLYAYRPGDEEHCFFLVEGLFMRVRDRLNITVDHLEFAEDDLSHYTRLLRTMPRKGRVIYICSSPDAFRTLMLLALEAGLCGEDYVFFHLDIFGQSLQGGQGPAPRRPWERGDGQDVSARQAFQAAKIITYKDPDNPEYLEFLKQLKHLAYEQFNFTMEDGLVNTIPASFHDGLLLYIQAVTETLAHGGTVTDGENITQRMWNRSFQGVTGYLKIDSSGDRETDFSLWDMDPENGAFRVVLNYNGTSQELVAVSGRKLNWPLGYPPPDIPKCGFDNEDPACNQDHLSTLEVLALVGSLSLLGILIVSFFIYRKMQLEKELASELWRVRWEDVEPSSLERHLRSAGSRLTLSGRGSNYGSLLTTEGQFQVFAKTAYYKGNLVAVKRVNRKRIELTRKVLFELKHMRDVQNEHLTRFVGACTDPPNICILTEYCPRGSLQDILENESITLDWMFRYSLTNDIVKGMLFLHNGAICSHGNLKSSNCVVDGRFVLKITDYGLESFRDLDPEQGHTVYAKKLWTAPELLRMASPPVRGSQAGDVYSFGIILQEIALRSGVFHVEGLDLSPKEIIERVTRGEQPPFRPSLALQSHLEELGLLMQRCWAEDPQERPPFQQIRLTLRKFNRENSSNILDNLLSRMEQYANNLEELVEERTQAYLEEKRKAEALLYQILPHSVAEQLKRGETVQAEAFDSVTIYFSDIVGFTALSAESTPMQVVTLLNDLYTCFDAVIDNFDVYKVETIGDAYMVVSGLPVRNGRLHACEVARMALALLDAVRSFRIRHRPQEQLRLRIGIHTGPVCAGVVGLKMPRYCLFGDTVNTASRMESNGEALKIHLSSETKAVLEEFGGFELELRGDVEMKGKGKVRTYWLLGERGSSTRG
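HEK293 cells stably expressing human Npr1 and cGMP GloSensor pGS-40F, loaded 2 h with 2% GloSensor reagent, given compound 30 min at room temperature. Luminescence read before and 20 min after 0.1 nM hNppA.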
NIH3T3 tox: kills NIH 3T3 cells; Potency, µM (titrated, usually from 96.7 µM), usual class: inhibitors; hit rate 4.3% among 94,000; NIH 3T3 viability, CellTiter-Glo ATP luminescence, 48-72 h; also: nearly all actives have a fitted effect of over 55% in size
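Luminescent ATP readout (CellTiter-Glo, 10 min RT) after 48 or 72 hr compound exposure of NIH 3T3 cells seeded at 400 cells/well in 1536-well format; quantitative HTS.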
FLuc inh: Photinus pyralis luciferase inhibition. purified P. pyralis luciferase, luminescence, biochemical. hit rate 2.5% among 76,000. Potency, µM (series often up to 115 µM), hits mostly inhibitors. AID 1347043; also: nearly all actives have a fitted effect of over 65% in size
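Purified 10nM P. pyralis luciferase with 10uM D-luciferin and 10uM ATP in 50mM Tris acetate pH 7.5, 10mM Mg acetate, 0.01% Tween-20, 0.05% BSA. qHTS titration; luminescence read by CCD imager.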
SNCA expr inhib: SNCA gene expression inhibition; HEK-293 SNCA-luciferase knock-in, luminescence, 24 h; Potency, µM (top dose mostly 57.2 µM), most hits filed as inhibitors; hit rate 0.17% among 140,000; AID 1671194; also: nearly all actives have a fitted effect of over 45% in size
HEK293 tox: kills HEK 293 cells. AID 1345083. Potency, µM (highest dose often 115 µM), usual class: inhibitors. hit rate 6.6% among 94,000. HEK 293 viability, ATP luminescence (CellTiter-Glo), 48-72 h; also: nearly all actives have a fitted effect of over 60% in size
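HEK 293 cells seeded at 250 cells/well were exposed to compound for 48 or 72 hr at 37 degree Celsius. Viability taken as ATP content by CellTiter-Glo luminescence.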
Of the large screens only hits and unclear results are named; the others gave an inactive call. Sampled rows, rich in hits. Any-hit rate of the full collection: about 7.2%. Unless noted, calls follow the shape of the dose curve; as a rule, active = well fitted curve in the direction sought with a large enough effect; inconclusive = small, poorly fitted or top-dose-only effect, or another doubt; inactive = no such curve, though single readings can be large; an effect the other way counts as inactive or inconclusive.

Cn1c(=O)oc2cc(NC(=O)CCc3cc4n(n3)CCCNC4)ccc21	none
O=C(Nc1cccnc1)c1ccnc(-c2nnc3ccc(N4CCOCC4)nn23)c1	NIH3T3 tox 100µM, SNCA expr inhib inconclusive
CC(=O)Nc1ccc(S(=O)(=O)N[C@H]2CO[C@H]3[C@@H]2OC[C@@H]3n2nnnc2Oc2ccc3c(c2)OCO3)cc1	none
CC(C)N1C[C@@H](CO)[C@H](c2nc(-c3cccnc3)no2)C1	FLuc inh 20µM, HEK293 tox inconclusive
O=C(c1nc(-c2ccccc2)c2ccccn12)N1CCOCC1	NIH3T3 tox inconclusive, HEK293 tox 89µM
O=C(Nc1ccc(Oc2ccccc2F)cc1)C1CCCCN1C(=O)c1cccnc1 (stereo unspecified)	HEK293 tox inconclusive
Cc1ccc(NC(=O)CN2C(=O)NC(c3ccc(Cl)cc3)C3=C2COC3=O)c(C)c1 (stereo unspecified)	NIH3T3 tox inconclusive, HEK293 tox inconclusive
O=C(NCc1cccc(F)c1)C1CCN(Cc2ccccc2-c2cccnc2)CC1	none (no result: hNpr1 antagonist, FLuc inh)
Cc1ccc(-c2cc(C(=O)NCCc3ccc(Cl)cc3)c3cnn(C)c3n2)c(C)c1	NIH3T3 tox inconclusive, HEK293 tox inconclusive (no result: hNpr1 antagonist, FLuc inh)
O=C(Cc1cccs1)N1CCCN(c2cc(-c3ccc(Br)cc3)[nH]n2)CC1	hNpr1 antagonist inconclusive, NIH3T3 tox 35µM, HEK293 tox 45µM
CCOC(=O)c1sc2ccccc2c1S(=O)(=O)NCc1ccc(F)cc1	none (no result: hNpr1 antagonist, NIH3T3 tox, FLuc inh, HEK293 tox)
COc1cccc(-c2c(C(=O)NCc3ccc(F)c(F)c3)nc3sccn23)c1	NIH3T3 tox inconclusive, HEK293 tox inconclusive (no result: hNpr1 antagonist, FLuc inh)
COc1cccc(CN2Cc3nc(-c4cn[nH]c4)ccc3OCC2=O)c1	NIH3T3 tox 35µM, HEK293 tox inconclusive
Cc1ccc(C(=O)N[C@H]2CO[C@H]3[C@@H]2OC[C@@H]3n2cc(CC3CCCCC3)nn2)cc1	NIH3T3 tox 35µM, HEK293 tox inconclusive
CC(C)Oc1cccc2c1c(NC(=O)c1cccnn1)nn2Cc1ccccc1	NIH3T3 tox inconclusive, FLuc inh inconclusive, HEK293 tox 50µM
CN(Cc1cccc(C(F)(F)F)c1)C(=O)Nc1ccccc1	NIH3T3 tox inconclusive, FLuc inh inconclusive, HEK293 tox inconclusive
COC(=O)C1=CN(CC(=O)Nc2c(C)cccc2C)S(=O)(=O)N=C1C	none
CS(=O)(=O)N1CCC(CC(=O)NCc2ccccc2)C1 (stereo unspecified)	none
O=c1c2nc(-c3cccc(O)c3)ccc2ncn1Cc1ccccn1	NIH3T3 tox 20µM
OCC1CNCCC12CCN(Cc1ccc3ccccc3c1)CC2 (stereo unspecified)	NIH3T3 tox 44.7µM, SNCA expr inhib inconclusive, HEK293 tox 28.2µM
CCC(c1cccnc1)N(C)C(=O)c1cc(COc2ccccc2)[nH]n1 (stereo unspecified)	HEK293 tox 79µM
CCCCCNC(=O)C1CCCN1C(=O)c1cccc(-c2cccc(OC)c2)c1 (stereo unspecified)	NIH3T3 tox inconclusive, HEK293 tox 100µM (no result: hNpr1 antagonist, FLuc inh)
COc1cccc(-c2ccccc2NC(=O)C2CCN(CC=C(C)C)CC2)c1	NIH3T3 tox 20µM, HEK293 tox inconclusive
CN(Cc1ccc(-c2ccccc2)cc1)C(=O)c1ccc(F)cc1	NIH3T3 tox inconclusive, HEK293 tox 71µM
O[C@@H]1C[C@@H](c2nc(-c3ccc4c(c3)OCO4)no2)N(Cc2ccncc2)C1	hNpr1 antagonist inconclusive, NIH3T3 tox inconclusive, FLuc inh inconclusive, HEK293 tox 89.1µM
O=C(Nc1cccc(-c2ccc(N3CCCC3)nn2)c1)Nc1c(F)cccc1F	NIH3T3 tox inconclusive, FLuc inh 14µM, HEK293 tox inconclusive
COC1CCC(C(=O)N2CCCn3nc(C)c(-c4ccccc4Oc4ccccc4)c32)CC1 (stereo unspecified)	NIH3T3 tox inconclusive, HEK293 tox inconclusive
O=C1CC(c2noc(Cc3ccc(Cl)cc3)n2)CN1C1CCCCC1 (stereo unspecified)	NIH3T3 tox inconclusive, HEK293 tox 70.8µM
CN1CC(=O)N(C2CCC2)Cc2c1ncnc2N1CCC(Cc2ccccc2)CC1	NIH3T3 tox 45µM, HEK293 tox inconclusive
O=C(C1CC1)N1CCc2nc(-c3ccc(Cl)cc3)nc(-c3ccccc3)c2C1	NIH3T3 tox inconclusive, HEK293 tox 40µM
O=C(NC1CCCC1)NC1CCN(c2nccc(Nc3ccccc3Cl)n2)CC1	NIH3T3 tox inconclusive, HEK293 tox inconclusive (no result: hNpr1 antagonist, FLuc inh)
C#CCNC(=O)c1cn2cc(-c3ccc(C(F)(F)F)cc3)sc2n1	NIH3T3 tox inconclusive, HEK293 tox inconclusive (no result: hNpr1 antagonist, FLuc inh)
COc1cccc(C(=O)N(C)Cc2ccc(-c3ccccc3)cc2)c1	NIH3T3 tox inconclusive, HEK293 tox 71µM
CC(O)CNc1ccc(-c2nc(CCCc3ccccc3)no2)cn1 (stereo unspecified)	NIH3T3 tox inconclusive, FLuc inh 45µM, HEK293 tox inconclusive
Cc1nc(CC(=O)N2CCCC3(CCC(=O)N(CCC(C)C)C3)C2)cs1 (stereo unspecified)	none
COc1ccc(Cn2c3c(c(=O)n2Cc2ccccc2)CCN(CC2CCOC2)C3)cc1 (stereo unspecified)	NIH3T3 tox 28.2µM
O=C(c1ccc(F)cc1)N1CCc2nc(-c3ccccc3)nc(-c3ccc(Cl)cc3)c2C1	NIH3T3 tox inconclusive, HEK293 tox inconclusive
Cn1c(=O)c2c(ncn2CC(=O)N2CCC(CCOc3ccc(F)cc3)C2)n(C)c1=O (stereo unspecified)	HEK293 tox 89µM
Cn1cc(CN2CC3(COCC(=O)N(Cc4cccc(OC(F)(F)F)c4)C3)C2)cn1	HEK293 tox inconclusive
COc1ccc(CN2CCCCCNC(=O)CC2c2ccccc2)cc1Cn1ccnc1 (stereo unspecified)	NIH3T3 tox 40µM, HEK293 tox 35µM
O[C@H]1[C@H](NCc2ccc(OC(F)(F)F)cc2)[C@H]2CO[C@H](O2)[C@@H]1N1CCOCC1	none
CN(Cc1ccc(-c2ccccc2)cc1)C(=O)C1CC1	hNpr1 antagonist inconclusive, NIH3T3 tox inconclusive, FLuc inh 50µM, HEK293 tox inconclusive
COc1cccc(-c2ccnc(-c3nnc(C)n3CCN3CCOCC3)c2)c1	HEK293 tox inconclusive
c1cc(-c2cc(-c3ccc4cn[nH]c4c3)cn3cncc23)ccn1	NIH3T3 tox 18µM, HEK293 tox 63µM
O=C(NC1CCCCCC1)c1ccc2nccn2c1	FLuc inh 40µM, HEK293 tox inconclusive
